Bioassay records as filed in PubChem BioAssay.
FAS-TE inh: blocks the thioesterase domain of human fatty acid synthase; 360,000 compounds, 0.67% hits; recombinant FAS-TE, OMFH fluorogenic substrate, fluorescence endpoint; P49327; inhibition, % at 15 µM;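 active means compounds whose normalised, plate-corrected inhibition of enzyme fluorescence in the single-dose primary screen is 50% or more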;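 further: 0% = DMSO with enzyme and 100% = substrate without enzyme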
Furin inh: inhibitors of human furin; purified furin, fluorogenic substrate cleavage; inhibition, % at 20 µM or 30 µM; 220,000 compounds, 0.061% hits; in the data active means inhibition above about 25%
UBC9 SUMO inh: SUMOylation inhibition; P63279; HTRF SUMOylation assay, SAE1/SAE2 + UBC9, in vitro; inhibition, % at 35 µM; 290,000 compounds, 0.36% hits; AID 2006; in the data active means inhibition above about 50%, passing the limit was not always enough
PKD1 kinase inh: PKD1 (human) kinase inhibition | Q15139 | 200,000 compounds, 0.056% hits | inhibition, % (test concentration not listed) | PKD1 kinase fluorescence polarization assay; in the data active means inhibition above about 50%
p97 inhibitor: blocks human p97 ATPase activity | inhibition, % at 8 µM | AID 1481 | P55072 | 220,000 compounds, 0.42% hits | recombinant p97 ATPase, Kinase-Glo ATP luminescence, 3 h; in the data active means inhibition above about 15%;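 further: 0% = DMSO vehicle and 100% = wells lacking enzyme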
Target sequence (P55072 whole entry, looked up): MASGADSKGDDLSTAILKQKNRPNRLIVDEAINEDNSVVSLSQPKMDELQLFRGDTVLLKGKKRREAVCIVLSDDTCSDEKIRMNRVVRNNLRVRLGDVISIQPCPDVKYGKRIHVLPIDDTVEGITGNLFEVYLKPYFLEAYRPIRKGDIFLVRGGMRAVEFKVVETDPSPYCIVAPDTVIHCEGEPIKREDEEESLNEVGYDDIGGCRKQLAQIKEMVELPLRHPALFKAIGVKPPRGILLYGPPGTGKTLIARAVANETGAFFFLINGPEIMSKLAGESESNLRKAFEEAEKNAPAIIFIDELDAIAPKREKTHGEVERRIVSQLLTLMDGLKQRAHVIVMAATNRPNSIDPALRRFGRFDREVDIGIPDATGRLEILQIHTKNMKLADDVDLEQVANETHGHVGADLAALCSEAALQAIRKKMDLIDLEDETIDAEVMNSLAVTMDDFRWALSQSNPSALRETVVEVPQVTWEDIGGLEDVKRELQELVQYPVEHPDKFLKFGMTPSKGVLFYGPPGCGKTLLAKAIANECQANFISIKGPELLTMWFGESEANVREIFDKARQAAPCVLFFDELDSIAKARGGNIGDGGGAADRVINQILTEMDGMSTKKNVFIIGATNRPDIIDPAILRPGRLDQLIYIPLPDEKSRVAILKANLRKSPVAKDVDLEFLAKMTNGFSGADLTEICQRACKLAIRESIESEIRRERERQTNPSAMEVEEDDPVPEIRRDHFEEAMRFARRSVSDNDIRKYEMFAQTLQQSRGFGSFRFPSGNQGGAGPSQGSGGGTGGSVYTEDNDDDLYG
DTT redox prof: compounds producing H2O2 with reducing agent – biochemical, NIH compound library profiling, artefact control for MLSCN library redox annotation, primary screen | DTT-dependent redox cycling H2O2, phenol red/HRP absorbance; 100% = 100 µM peroxide control, 0% = buffer | activation, % at 10 µM | 200,000 compounds, 0.03% hits | AID 878;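 active means activation of at least 50% relative to the plate's high and low controls in the primary single-dose screen; inactive means activation below 50%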;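 further: compound incubated with DTT at 0.8 mM final as the reducing agent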
Numbers without * were called inactive; ? = inconclusive; . = no result given. Sampled rows, rich in hits. Any-hit rate of the full collection: about 1.2%.

SMILES	FAS-TE inh	Furin inh	UBC9 SUMO inh	PKD1 kinase inh	p97 inhibitor	DTT redox prof
O=C(COC(=O)/C=C/c1cccc(C(F)(F)F)c1)NC1CCS(=O)(=O)C1 (configuration not stated)	-8	.	.	.	.	.
COc1ccc2c(C)c(C(=O)NCC(C)O)oc2c1OC (configuration not stated)	-4	-15	59*	-1	-3	0
Cc1cc(NCCO)c2cc(O)ccc2n1	-4	-28	57*	-3	3	1
CCCCOc1cccc(-c2cc(C(=O)NNC(=S)NCC)c3ccccc3n2)c1	74*	-11	-37	-5	-5	0
Cc1ccc(-n2c(Cl)c(Cl)nc(Cl)c2=O)cc1	78*	-9	26	4	3	1
Oc1ccc(NCc2cccc(OCc3ccc(F)cc3)c2)cc1	11	-21	74*	3	10	-2
Oc1ccc2ccccc2c1/C=N/c1nccs1	-6	-16	-13	8	7	2
Cc1ccc2nc(-c3ccc(N)cc3)sc2c1	12	-193	26	.	0	.
O=C(CSc1n[nH]c(=O)[nH]c1=O)Nc1ccc2c(c1)C(=O)c1ccccc1C2=O	-1	-6	88*	.	10	.
Cc1[nH]c2c(C)cccc2c1CCNC(=O)c1ccc2c(c1[N+](=O)[O-])C(=O)c1ccccc1C2=O	20	-21	28	4	15*	-3
CCCCNC1=CC(=O)C(=O)c2ccccc21	-5	-22	91*	-6	5	0
COc1cc(NC(=O)c2cc(-c3ccccc3Cl)on2)cc(OC)c1OC	35	.	-18	.	.	.
O=C(O)c1ccc(N2N=C(c3ccccc3)CC2c2ccccc2)cc1 (configuration not stated)	9	.	62*	.	.	.
COc1ccc(N2CCN(C(=O)COC(=O)CCOc3ccc(C(C)(C)C)cc3)CC2)cc1	-3	.	.	.	.	.
O=C(COc1ccc2oc(-c3ccco3)cc(=O)c2c1)N1CCCCC1	-2	-50	52*	0	-3	-1
Cc1ccc(NC(=O)COC(=O)COc2cccc3c2OC(C)(C)C3)c(C)c1	-10	.	.	.	.	.
Cc1ccc(S(=O)c2ccc([N+](=O)[O-])c3nonc23)cc1 (configuration not stated)	-22	.	.	.	.	.
Cc1[nH]c2ccccc2c1CCNC(=O)c1ccc2c(c1[N+](=O)[O-])C(=O)c1ccccc1C2=O	26	4	21	2	10	35
CCOC(=O)C1CCN(c2nc(N)c3c(N)nc(SCC(=O)O)cc3c2C#N)CC1	3	-2	100*	.	55*	.
O=C(CCc1c[nH]c2ccccc12)NCCc1ccc(O)cc1	-5	.	8	.	.	.
C=CCn1c(N)c(C(=O)NCC2CCCO2)c2nc3ccccc3nc21 (configuration not stated)	1	-45	95*	-8	-2	1
CCN(CC)c1ccc(NC(=O)COc2ccccc2C)cc1S(=O)(=O)Nc1ccccc1OC	30	-20	-3	6	9	2
CC1(C(=O)NCc2ccccc2)CCC(=O)N1CCc1c[nH]c2ccccc12 (configuration not stated)	-8	.	.	.	.	.
Cc1c(Cl)cccc1NS(=O)(=O)c1ccc2c(c1)C1C=CCC1C(c1ccc(C(=O)O)cc1)N2 (configuration not stated)	26	-13	97*	0	36*	0
CC1CCN(c2ccc(NC(=O)c3cccnc3)cc2)CC1	-7	25*	-5	-7	-1	2
SMILES	FAS-TE inh	Furin inh	UBC9 SUMO inh	PKD1 kinase inh	p97 inhibitor	DTT redox prof
N#Cc1ccc(C23CC4(C2)[C@H](CN(P(=O)(c2ccccc2)c2ccccc2)[C@@H]4c2ccccc2)C3c2ccc(Cl)nc2)cc1 (some centres not stated)	72*	-13	0	.	.	.
COC(=O)C1=C(C(=O)OC)[C@@H]2N(C)c3ccccc3[C@@]23C[C@@H](CO)N(C(=O)NCCBr)C3=N1	52*	-28	-10	.	.	.
O=C(COC(=O)c1ccc(F)cc1Cl)NC1CCCCCCC1	14	.	.	.	.	.
COc1cc(C2Nc3cccc4cccc(c34)N2)ccc1OC(C)=O	12	-8	64*	10	10	1
O=C(COc1ccccc1Cl)NCCNC(=O)c1ccco1	-7	.	-6	.	.	.
CC1Cc2ccccc2N1c1ncnc(N)c1[N+](=O)[O-] (configuration not stated)	2	-5	9	68*	4	0
COC(=O)N1C(=O)[C@](c2ccsc2)(C(C)C)N1C(=O)OC	37	.	7	.	.	.
COc1ccc(CNC(=O)CCNS(=O)(=O)c2ccc(Cl)cc2)cc1	-3	-18	15	-2	-6	0
Cc1ccc(-c2cc(-c3ccco3)c(C#N)c(=O)[nH]2)cc1	-40	-25	62*	.	14	.
O=C(Cn1c(NCCO)nc2ccccc21)c1ccccc1	0	-24	-8	-9	8	0
CC[C@@]12C(=O)N(c3cccc(C)c3)C(=O)N1[C@H](c1ccc(OC)cc1)[C@@H]1C(=O)N(C(C)(C)C)C(=O)[C@@H]12	4	.	-14	.	.	.
CC1C(=O)C(C)C(c2ccc([N+](=O)[O-])cc2)NC1c1ccc([N+](=O)[O-])cc1 (configuration not stated)	43	-14	6	1	2	7
CC(=O)N1CCN(C(=O)COC(=O)COc2c(C)cc(C)cc2C)CC1	-5	.	.	.	.	.
Cc1c(NS(=O)(=O)c2cc(C(=O)Nc3ccc(F)cc3Cl)ccc2Cl)c(=O)n(-c2ccccc2)n1C	-3	.	.	.	.	.
Nc1c(C(=O)NC2CC2)sc2nc3c(c(-c4ccco4)c12)CC/C3=C/c1ccco1	-14	-6	?	-2	28*	4
O=C(CN1C(=O)c2ccccc2C1=O)N1CCN(C2c3ccccc3-c3ccccc32)CC1	56*	-22	8	-7	6	0
CC1CCCC(C)N1CC(O)COc1c(F)cc(Br)cc1F (configuration not stated)	-1	-26	10	-1	1	0
Cc1nn(CC(=O)N/N=C/c2ccc3c(c2)OCO3)c(C)c1Br	-9	-22	50*	1	7	0
COc1ccc2[nH]c3c(c2c1)CCN1C(=O)C(CC(=O)NCCC2=CCCCC2)C[C@H](C(=O)N2CCCCC2)[C@@]31CCc1ccccc1 (some centres not stated)	6	.	.	.	.	.
CCOC(=O)N1CCN(C(=O)c2cccn3c(=O)c4cc(Br)ccc4nc23)CC1	1	-26	51*	-1	2	-1
